Source: PubChem
Sampled rows, rich in hits. Any-hit rate of the full collection: about 3.1%.
p53null 39C tox = selectivity test: cytotoxicity in p53 null cells, nonpermissive temperature; H1299 p53-null (neo) cells, 39C, ATPlite viability, 24 h; Potency, µM (doses to about 46.1 µM), for the others: at the top dose activity, negative = cell killing, actives largely listed as cytotoxic; hit rate 0.97% among 55,000; AID 904;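 further: 0% = DMSO only and -100% = full killing by 100 µM tamoxifen; nearly all actives have a fitted effect of over 50% in size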
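H1299 lung cancer cells, p53-null (H1299-neo) or expressing p53 A138V (H1299-p53A138V), were plated overnight at 37C, then exposed to compounds at up to 46 uM for 24 hr at 39C. Viability was read by ATP-based luminescence.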
SKOV3 invasion = inhibitors of ovarian cancer cell adhesion and invasion in omental model | SKOV3ip1-GFP adhesion/invasion on 3D omental model, fluorescence | Potency, µM (series often up to 45.8 µM), without a hit: at the highest dose activity change, negative = inhibition, hits mostly inhibitors | hit rate 0.1% among 46,000 | AID 1963576;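 further: plate controls were DMSO wells for no effect and tomatine positive control wells for full effect; nearly all actives have a fitted effect of over 65% in size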
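A 3D layer of primary human omental fibroblasts, mesothelial cells, fibronectin and collagen I, grown 48 hr, received SKOV3ip1-GFP cells in serum-free medium plus compounds at 0.36-46 umol/L. After 2 hr RT and 16 hr 37 C, fixed adherent GFP cells were counted; normalized to DMSO and tomatine.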
S16 F2sN tox = cytotoxicity in S16 Pmp22-F2sN Schwann cells | hit rate 0.48% among 43,000 | AID 1508642 | S16 Pmp22-F2sN Schwann cells viability, CellTiter-Glo, 24 h | Potency, µM (series often up to 57.5 µM), for inactives: at the highest dose activity change, negative = cytotoxicity, most hits filed as cytotoxic; further: nearly all actives have a fitted effect of over 65% in size
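Seed 500-1,000 S16 Pmp22-F2sN cells per well in phenol-red-free DMEM with 10% heat-inactivated FBS; pin-add 23 nL compound; incubate 24 h at 37C; add CellTiter-Glo, wait 15 min protected from light; read luminescence.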
PMP22 txn = modulators of PMP22 gene transcription in S16 Schwann cells; S16 Pmp22-F2sN Schwann cells (luciferase reporters placed in the Pmp22 gene), FLuc/NLuc coincidence luminescence, 24 h; Potency, µM (titrated, usually from 57.5 µM), without a hit: at the highest dose activity change, negative = inhibition, most hits filed as inhibitors; hit rate 2% among 43,000; AID 1508649; active means clear falling dose curves in both reporters; inconclusive means both reporters move, but less clearly or upward; inactive means either reporter flat; the % is the NLuc reporter signal
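S16(c9) Schwann cells with FLuc/NLuc coincidence reporter in the Pmp22 3' UTR; compounds pin-transferred, 24 h at 37C. Dual-luciferase read: FLuc first, then NLuc after Stop&Glo, each 10 min at room temperature.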
p53null 32C kill = kills p53 null cells at the permissive temperature; H1299-neo p53 null cells, ATP luminescence, 24 h, 32C; Potency, µM (highest dose often 46.1 µM), for the others: at the highest dose activity change, negative = cytotoxicity, most hits filed as cytotoxic; hit rate 0.62% among 55,000;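 further: 0% = DMSO only and -100% = full killing by 100 µM tamoxifen; nearly all actives have a fitted effect of over 55% in size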
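Cells lacking p53 (H1299-neo) are plated at 600 per well and allowed to settle overnight at 37C. Test compounds (up to 46 uM) are added and held 24 hours at 32C, then ATP is quantified by luminescence.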
pS6 MEF inh = reduces mTORC1 signaling in Tsc2 and p53 null MEF cells; Tsc2-/- p53-/- MEF, phospho-rpS6 immunofluorescence/PI, 24 h; hit rate 0.78% among 44,000; Potency, µM (top dose mostly 38.3 µM), inactives show top-dose activity change, negative = inhibition, usual class: inhibitors; AID 493208;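 further: plate controls were DMSO for no effect and rapamycin for full effect; nearly all actives have a fitted effect of over 50% in size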
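Compounds act on Tsc2-/-, p53-/- fibroblasts carrying an empty vector for 24 h before fixation and dual staining for phospho-S6 and DNA (propidium iodide). Values are percentages of cells above a rapamycin-defined pS6/PI threshold.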
Active calls of the source: *. Unless noted, the call rests on the fitted dose curve; in most records, active means well fitted curve in the direction sought with a large enough effect; inconclusive means small, poorly fitted or top-dose-only effect, or another doubt; inactive means no such curve, though single readings can be large; an effect the other way counts as inactive or inconclusive. Unless noted, on the % scale 0 is the no-effect control and ±100 the full control effect; potency means the concentration at half of the fitted maximal effect.

What do the screens show for `COc1cc(C(=O)Nc2sc3c(c2C#N)CCCC3)c(Br)c(OC)c1OC`?
p53null 39C tox: 7%; SKOV3 invasion: -9%; S16 F2sN tox: inconclusive; PMP22 txn: 13µM*; p53null 32C kill: 21%; pS6 MEF inh: 7%

How did COc1ccc(OC)c(NC(=O)CSC2=Nc3ccccc3C3=NC(CCC(=O)NCc4ccccc4)C(=O)N23)c1 (stereo unspecified) do in these assays?
p53null 39C tox: -4%; SKOV3 invasion: 25%; S16 F2sN tox: inconclusive; PMP22 txn: 12µM*; p53null 32C kill: 0%; pS6 MEF inh: -1%

How did COc1ccc(NC(=O)c2cnc[nH]2)cc1 do in these assays?
p53null 39C tox: 7.9µM*; SKOV3 invasion: inactive; S16 F2sN tox: -19%; PMP22 txn: 9%; p53null 32C kill: 18µM*; pS6 MEF inh: -2%

What do the screens show for `CCOC(=O)Cn1c(=O)c2c(nc(N3CCOCC3)n2Cc2ccccc2)n(C)c1=O`?
p53null 39C tox: -19%; SKOV3 invasion: inactive; S16 F2sN tox: 6%; PMP22 txn: -83%; p53null 32C kill: -1%; pS6 MEF inh: 9.3µM*

What do the screens show for `OC[C@H]1OC(O)C[C@@H](O)[C@H]1O` (stereo partly specified)?
SKOV3 invasion: 3%

How did COc1ccc(NC(=O)c2ccc3c(=O)n4nc(Nc5ccccc5C)sc4nc3c2)cc1 do in these assays?
p53null 39C tox: 16%; SKOV3 invasion: 3%; S16 F2sN tox: 11%; PMP22 txn: inconclusive; p53null 32C kill: -9%; pS6 MEF inh: -3%

Results for CN1CCc2c(sc3c2C(=O)NC(c2ccc(C(C)(C)C)cc2)N3)C1 (stereo unspecified) ?
p53null 39C tox: 20%; SKOV3 invasion: -2%; S16 F2sN tox: 14µM*; PMP22 txn: inconclusive; p53null 32C kill: -4%; pS6 MEF inh: -16%

Results for CCCCNC(=O)CSc1nc2n[nH]c(C)c2c(=N)n1-c1cccc(C)c1 ?
p53null 39C tox: 0%; SKOV3 invasion: inactive; S16 F2sN tox: -10%; PMP22 txn: -23%; p53null 32C kill: 23%; pS6 MEF inh: 1%

Results for CCCCCCCCc1ccc(CCC(N)(CO)CO)cc1 ?
SKOV3 invasion: -22%

What do the screens show for `CC(C)C[C@@H](C(=O)N[C@H](C(=O)OC1CCCC1)c1ccccc1)[C@H](O)C(=O)NO`?
SKOV3 invasion: 8%

How did COc1cccc2cc(-c3nc(C4CCC(C(=O)O)CC4)n4ncnc(N)c34)[nH]c12 (stereo unspecified) do in these assays?
SKOV3 invasion: -11%

What do the screens show for `CCc1ccc(N2CCn3c2nc2c3c(=O)n(Cc3c(F)cccc3Cl)c(=O)n2C)cc1`?
p53null 39C tox: 13µM*; SKOV3 invasion: -8%; S16 F2sN tox: 8%; PMP22 txn: 10%; p53null 32C kill: 2%; pS6 MEF inh: -1%

How did CCc1ccc(CNC(=O)C2CCCN(c3nnc(C)c4c(C)n(-c5ccccc5)nc34)C2)cc1 (stereo unspecified) do in these assays?
p53null 39C tox: 16µM*; SKOV3 invasion: inconclusive; S16 F2sN tox: inconclusive; PMP22 txn: inconclusive; p53null 32C kill: -24%; pS6 MEF inh: -3%

Results for COc1ccc(-c2nc3ccc(C4=NNC(=O)CC4C)cc3[nH]2)cc1 (stereo unspecified) ?
SKOV3 invasion: 13%
